TDP1 cell noCPT = qHTS for Inhibitors of human tyrosyl-DNA phosphodiesterase 1 (TDP1): qHTS in cells in absence of CPT | Potency, µM (series often up to 46.2 µM), most hits filed as inhibitors | 420,000 tested, 15% active | DT40 Tdp1-/- hTDP1 cells, no CPT, ATP luminescence, 48 h; also: nearly all actives have a fitted effect of over 55% in size
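Seeded 400 DT40-hTDP1 cells/well (vehicle DMSO, no 20 nM CPT); pinned compounds; ≥48 hr at 37 °C; CellTiter-Glo luminescence as viability measure.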
HepG2 tox = qHTS for Inhibitors of TGF-b: Cytotox Counterscreen; 410,000 tested, 0.76% active; HepG2 CAGA-GFP viability, ATP luminescence, 18 h; Potency, µM (titrated, usually from 46.1 µM), usual class: cytotoxic
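HepG2 CAGA-GFP cells (1000/well, DMEM with 1% FBS) received compound, then TGF-beta at 500 pg/mL final, and were incubated 18 hours at 37 degrees C. Viability was read by CellTiter-Glo luminescence. Media-only wells were set as complete cell-killing and DMSO as no toxicity.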
DT40 TDP1 CPT = qHTS for Inhibitors of human tyrosyl-DNA phosphodiesterase 1 (TDP1): qHTS in cells in presence of CPT; 420,000 tested, 12% active; Potency, µM (doses to about 46.2 µM), hits mostly inhibitors; chicken DT40 Tdp1-/-;hTDP1 cells + 20 nM CPT, ATP luminescence, 48 h; also: nearly all actives have a fitted effect of over 55% in size
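Chicken DT40 Tdp1-/- cells stably complemented with human TDP1 were seeded at 400 cells/well in medium containing 20 nM camptothecin, exposed to pin-transferred compounds, and grown at 37 °C for at least 48 hr. Viability was read as ATP luminescence.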
S2 tox = Viability Counterscreen for Primary qHTS for Inhibitors of ATXN expression; S2 cells (HEK-293 line with an ATXN2-luciferase reporter) viability, CellTiter-Fluor protease fluorescence, 24 h; Potency, µM (highest dose often 56.7 µM), usual class: cytotoxic; 400,000 tested, 0.49% active; also: nearly all actives have a fitted effect of over 40% in size
TGFb inhibitor = qHTS for Inhibitors of TGF-b. HepG2 CAGA-GFP TGF-b/SMAD3 reporter, GFP fluorescence, 18 h; TGF-beta stimulated, 500 pg/mL final. Potency, µM (highest dose often 46.1 µM), hits mostly inhibitors. 410,000 tested, 1.2% active. AID 588855, 2011; also: nearly all actives have a fitted effect of over 65% in size
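Per well, imaged GFP fluorescence of HEPG2 CAGA-GFP cells gives the signal; cells get compound, then TGF-beta (500 pg/mL final), 18 h at 37 degrees C; %Activity versus -TGF-beta and +DMSO controls.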
ATXN2 expr inh = Primary qHTS for Inhibitors of ATXN expression. HEK-293 ATXN2-luciferase reporter, luminescence, 24 h. Potency, µM (doses to about 57 µM), actives largely listed as inhibitors. 360,000 tested, 0.72% active; also: nearly all actives have a fitted effect of over 55% in size
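qHTS (up to 57 uM final) was run with 24 h compound exposure of reporter cells at 37 °C. Each well was multiplexed: SteadyGlo luminescence measured ATXN2-luciferase expression after a fluorogenic Gly-Phe-AFC viability readout (25 uM final).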
Large screens that a line does not name were inactive. Rows were chosen to be rich in hits. Some 17% of all compounds tested hit in one or more screens of this group. Calls follow the shape of the dose curve; as a rule, active = well fitted curve in the direction sought with a large enough effect; inconclusive = small, poorly fitted or top-dose-only effect, or another doubt; inactive = no such curve, though single readings can be large; an effect the other way counts as inactive or inconclusive.

OC(c1ccc(Cl)c(F)c1)c1ncc(-c2ccccc2F)[nH]1 (configuration not stated)	TDP1 cell noCPT inconclusive, DT40 TDP1 CPT 16.4µM
NCCCC[C@H]1CNC(=S)N1CCc1cc(C(F)(F)F)cc(C(F)(F)F)c1	TDP1 cell noCPT inconclusive, DT40 TDP1 CPT inconclusive
COCCNC(=O)c1ccc2c(c1)N(Cc1ccc(C(F)(F)F)cc1)C(=O)c1ccccc1S2	TDP1 cell noCPT inconclusive, DT40 TDP1 CPT 16µM, TGFb inhibitor inconclusive, ATXN2 expr inh inconclusive
Cc1ccc(OCc2cc(C(=O)NCc3cc(F)ccc3C)no2)cn1	TDP1 cell noCPT inconclusive, DT40 TDP1 CPT 16µM
CC1CCN(c2ccc3c(c2)S(=O)(=O)c2cccc(C(=O)NC4CCCCC4)c2C3=O)CC1	TDP1 cell noCPT 16µM, DT40 TDP1 CPT 16µM
C=C(C)CNC(=S)N/N=C/c1c(F)cccc1F	TDP1 cell noCPT 16µM, DT40 TDP1 CPT inconclusive
COc1ccc(OC)c(-c2cc(Cl)c3c(c2)CC(CNC(=O)/C=C/c2ccccn2)O3)c1 (configuration not stated)	none (no result: HepG2 tox, TGFb inhibitor, ATXN2 expr inh)
Cc1cc(C)cc(NC(=O)C(=O)NCC(c2cccnc2)N2CCN(c3ccccc3)CC2)c1 (configuration not stated)	TDP1 cell noCPT 16µM, DT40 TDP1 CPT 21µM
Cc1cc2nc(N3CCCN(Cc4cccn4-c4ncccn4)CC3)nc(C)c2cc1C	TDP1 cell noCPT 16µM, S2 tox inconclusive (no result: HepG2 tox, TGFb inhibitor, ATXN2 expr inh)
CC(=O)c1ccc(N2CCN(C(=S)Nc3ccc(Oc4ccccc4)cc3)CC2)cc1	TDP1 cell noCPT 7.3µM, DT40 TDP1 CPT inconclusive, TGFb inhibitor inconclusive, ATXN2 expr inh inconclusive
Cn1c(=O)c(-c2ccccc2)nc2cnc(OCc3ccccc3)nc21	none (no result: HepG2 tox, S2 tox, TGFb inhibitor, ATXN2 expr inh)
COc1ccccc1-c1nnc(NC(=O)c2ccc(S(=O)(=O)N(C)Cc3ccccc3)cc2)o1	TDP1 cell noCPT 9.2µM, DT40 TDP1 CPT 13µM, S2 tox inconclusive, ATXN2 expr inh inconclusive
CN(c1ccccc1)S(=O)(=O)c1cccc(NC(=O)Nc2ccc(Cl)cc2C#N)c1	TDP1 cell noCPT 23µM, DT40 TDP1 CPT inconclusive
O=C(NCc1ccncc1)c1cnn(-c2ncc3c(n2)-c2ccccc2CC3)c1C1CC1	none (no result: HepG2 tox, TGFb inhibitor, ATXN2 expr inh)
COC(=O)C(CCCN1C(=O)c2ccccc2C1=O)(NC(C)=O)c1nnn(C)n1 (configuration not stated)	TGFb inhibitor inconclusive
COc1ccc(NC(=O)COC(=O)C23CC4CC(CC(NC(C)=O)(C4)C2)C3)cc1S(=O)(=O)N1CCOCC1	TDP1 cell noCPT 16µM, DT40 TDP1 CPT 26µM
CCC(=O)c1ccc(OCC(=O)Nc2ccccc2N2CCOCC2)cc1	TDP1 cell noCPT inconclusive, DT40 TDP1 CPT inconclusive
CCc1nc2ccc(C(=O)NCc3ccc(N(C)C)cc3)cc2nc1CC	TDP1 cell noCPT inconclusive, DT40 TDP1 CPT inconclusive (no result: S2 tox, ATXN2 expr inh)
Cc1ccc(OCCOc2ccc(Cl)cc2Cl)c([N+](=O)[O-])n1	TDP1 cell noCPT 16µM, DT40 TDP1 CPT inconclusive
CCN(CC)S(=O)(=O)c1ccc(C(=O)Nc2nnc(COC)o2)cc1	none
CCN(C(=O)COC(=O)c1ccc(C)c(S(=O)(=O)N2CCOCC2)c1)C1CCS(=O)(=O)C1 (configuration not stated)	TGFb inhibitor inconclusive
CCOC(=O)C1CCCN(C(=O)COc2ccc(C(=O)c3ccc(F)cc3)cc2)C1 (configuration not stated)	TDP1 cell noCPT inconclusive, DT40 TDP1 CPT 18µM
Cc1cc(C(=O)COc2cccc(-n3cnnn3)c2)c(C)n1-c1ccccc1	TDP1 cell noCPT 21µM, DT40 TDP1 CPT 23µM
CCc1ccc(C(=O)NNC(=O)C2CC(=O)N(c3ccc4c(c3)OCCO4)C2)cc1 (configuration not stated)	none
CN(C)CCCNCCCNC(=O)/C(=N\O)c1ccccn1	DT40 TDP1 CPT inconclusive
O=[N+]([O-])c1ccc(/C=N/Nc2ccnc3cc(Cl)ccc23)o1	TDP1 cell noCPT 16.4µM, HepG2 tox 20µM, DT40 TDP1 CPT 14.6µM, S2 tox inconclusive, TGFb inhibitor inconclusive
CCN1CCN(S(=O)(=O)c2ccc(Cl)c(C(=O)N(C)Cc3ccc(Cl)cc3Cl)c2)CC1	TDP1 cell noCPT 23µM, DT40 TDP1 CPT inconclusive
COc1ccc(Nc2cc(C)c3cc(NC(=O)Cc4c(F)cccc4Cl)ccc3n2)cc1	TDP1 cell noCPT 13µM, DT40 TDP1 CPT 16µM (no result: S2 tox)
O=C(/C=C/c1ccccc1)NC(=S)Nc1ccc(N2CCOCC2)c(Cl)c1	TDP1 cell noCPT inconclusive, DT40 TDP1 CPT inconclusive, S2 tox inconclusive
Cc1ccc(NC(=O)C2CCN(S(=O)(=O)c3cccc(C(F)(F)F)c3)CC2)nc1	none
OCCn1c(-c2ccc3c(c2)OCO3)csc1=Nc1ccccc1	TDP1 cell noCPT 21µM, DT40 TDP1 CPT 16µM
Cc1cc(-c2ccc(C(C)C)c(S(=O)(=O)N3CCC(C)CC3)c2)on1	TDP1 cell noCPT 18µM, DT40 TDP1 CPT 26µM, TGFb inhibitor inconclusive (no result: ATXN2 expr inh)
Cc1cccc(NC(=O)c2cc(S(=O)(=O)N(C)c3ccc(F)cc3)ccc2Cl)n1	TDP1 cell noCPT 8.2µM, DT40 TDP1 CPT inconclusive, S2 tox inconclusive
CCN(Cc1ccccc1)C(=O)Nc1ccc2c(c1)N(C)C(=O)c1ccccc1S2	TDP1 cell noCPT inconclusive, DT40 TDP1 CPT inconclusive (no result: S2 tox, ATXN2 expr inh)
CC(=O)c1cccc(NC(=O)c2ccccc2OCc2ccc(F)cc2)c1	S2 tox inconclusive
COC(=O)COc1cccc(-n2cnnn2)c1	none
COC(=O)c1sccc1NC(=O)CC1C(=O)NCCN1C(=O)Nc1cc(Cl)ccc1OC (configuration not stated)	TDP1 cell noCPT inconclusive, S2 tox inconclusive
O=C(Nc1cccc(-c2csc(Nc3cccc(C(F)(F)F)c3)n2)c1)c1cc([N+](=O)[O-])cc(C(F)(F)F)c1	TDP1 cell noCPT 5.8µM, DT40 TDP1 CPT 7.31µM
COc1ccc(CN(C(=O)c2cc(=O)c3ccccc3o2)C2CCS(=O)(=O)C2)cc1OC (configuration not stated)	TDP1 cell noCPT inconclusive
